Assay results taken from PubChem BioAssay.
Values without a mark were called inactive.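 How the source made its calls, unless noted: active means NADPH fluorescence slope more negative than the mean of all samples by about 3 SD, 99.7% confidence; inactive means the rest.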

molecular target: Voltage-gated potassium channel subunit beta-2 (Rattus norvegicus) (UniProt P62483); assay: KvBeta enzyme negative modulators, primary screen, biochemical, NADPH fluorescence (AID 622;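 active means fluorescence slope higher than the sample average by over 3 SD, cut at about -0.22 in these data, passing the limit was not always enough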;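 further: slope of raw intensity against log time taken from 70 to 1610 s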); conditions: recombinant KvBeta, 4-cyanobenzaldehyde reduction, at 10 µM, hits give high values
Sequence (P62483 whole entry, looked up): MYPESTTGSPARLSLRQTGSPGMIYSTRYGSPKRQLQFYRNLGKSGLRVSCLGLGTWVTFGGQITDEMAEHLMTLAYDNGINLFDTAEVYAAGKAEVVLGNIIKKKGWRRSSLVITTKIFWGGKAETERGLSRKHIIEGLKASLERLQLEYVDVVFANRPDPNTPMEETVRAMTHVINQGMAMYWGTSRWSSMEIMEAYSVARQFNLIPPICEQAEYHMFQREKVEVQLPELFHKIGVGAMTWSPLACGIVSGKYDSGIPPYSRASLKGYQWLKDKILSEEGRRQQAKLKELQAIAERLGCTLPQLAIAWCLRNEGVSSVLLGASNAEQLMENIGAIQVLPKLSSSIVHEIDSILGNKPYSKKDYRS

SMILES	fluorescence slope
O=C1C=C(O)CC(c2cccs2)C1 (stereo not given)	-0.536
Cc1c(C(Nc2ccccn2)c2ccccc2)c(=O)n(-c2ccccc2)n1C (stereo not given)	-0.508
O=C(c1nsnc1-c1ccccc1O)N1CCCCC1	-0.563
Cc1cc(=O)oc(C)c1C(=O)N1CCN(C)CC1	-0.463
CCCOc1ccc(C2NC(=O)NC2=O)cc1 (stereo not given)	-0.511
O=c1c(-c2ccc3c(c2)OCCO3)c(C(F)(F)F)oc2cc(O)cc(O)c12	-0.533
Cn1c(=NCC(O)COc2ccccc2)sc2ccccc21 (stereo not given)	-0.367
COc1cc(-c2cc(C(F)(F)F)n3ncc(C(=O)O)c3n2)cc(OC)c1OC	-0.439
CCOC(=O)CSc1nc(-c2ccncc2)ccc1C#N	-0.355
COc1ccc(OCC(O)Cn2c(Nc3cccc(C)c3)nc3c2c(=O)n(C)c(=O)n3C)cc1 (stereo not given)	-0.541
CCCCn1c2nc3ccccc3nc2c2c(=O)n(CC(C)C)cnc21	-0.436
CCN(CC)S(=O)(=O)c1ccc2c(c1)c(C(=O)O)cn2C	-0.568
CSc1nc(C)cc(OCCNS(=O)(=O)c2cc(C)ccc2C)n1	-0.414
CCOc1nc(SC(C(C)=O)C(=O)Nc2ccccc2)nc(N(C)C)n1 (stereo not given)	-0.456
O=C(Oc1ccccc1N1C(=O)CCC1=O)c1ccco1	-0.557
Cc1cc(C)c(C#N)c(SCC(=O)NC2CC2)n1	-0.444
COC(=O)c1ccccc1NC=C1C(=O)OC2(CCCCC2)OC1=O	-0.443
Cc1cc(C)n(C(=O)CN2C(=O)CCC2=O)n1	-0.249
CN1C2C=C3C(C#N)=C(N)C(C#N)(C#N)[C@@H](c4ccsc4)[C@@H]3C1CC2 (stereo not given in full)	-0.396
Cc1ccc(/C=c2\sc3n(c2=O)CN(c2ccc(Br)cc2)CN=3)o1	-0.389

SMILES	fluorescence slope
Clc1ccccc1-c1nn2c(-c3ccccn3)nnc2s1	-0.404
CC(=O)NC1(C(F)(F)F)C(=O)Nc2c1c(=O)n(C)c(=O)n2C (stereo not given)	-0.529
CC(Sc1nc(N2CCCCC2)c2c(c1C#N)CCCC2)C(=O)O (stereo not given)	-0.301
CCN(CC)CCCn1c(C)cc2c(c1=O)C(c1cccc(Cl)c1)C(C#N)=C(N)O2 (stereo not given)	-0.388
CCCCOC(=O)CSc1nc(N)c(C#N)c(-c2ccc(OC)cc2)c1C#N	-0.52
COc1ccc(N2CCN(C3CC(=O)NC3=O)CC2)cc1 (stereo not given)	-0.548
O=C(c1ccco1)N1CCN(c2ncnc3c2[nH]c2ccccc23)CC1	-0.359
COc1ccc(OC)c(C2NC(=O)c3sc(=S)n(-c4ccccc4)c3N2)c1 (stereo not given)	-0.369
CCOc1ccc(-c2nn3c(-c4ccc(OC)cc4)nnc3s2)cc1	-0.443
c1cncc(-c2nnc3sc(C4CCCCC4)nn23)c1	-0.442
Cc1c(C(=O)O)c(=S)sn1CCOc1ccccc1	-0.256
CCC1(C)Cc2c(sc3c2c(=O)n(C)c2nnc(SCc4ccc5c(c4)OCO5)n32)CO1 (stereo not given)	-0.418
CCCC(=O)N1CCN(c2nc(CC(C)C)c3c(c2C#N)CCC3)CC1	-0.5
COC(=O)c1c(C)noc1-c1cc(C)on1	-0.533
CN1c2ccccc2N(C)C1c1c(O)ccc2ccccc12	-0.407
O=C1CCC(=O)N1CN(C(=O)c1ccco1)c1ccc(Cl)c(Cl)c1	-0.562
CC(C)Oc1ccc(Cc2c(O)nc(NCCCN(C)C)[nH]c2=O)cc1	-0.396
CCCCOc1ccc(CSC(CC(=O)O)C(=O)O)cc1 (stereo not given)	-0.433
COCc1cc(=O)[nH]c(Nc2nc3ccc(C)cc3o2)n1	-0.463
CCOC(=O)CCCCC(=O)NC(CO)C(=O)NC (stereo not given)	-0.374

molecular target: Voltage-gated potassium channel subunit beta-2 (Rattus norvegicus) (UniProt P62483); assay: KvBeta positive modulators, primary screen, biochemical, NADPH fluorescence (AID 623); conditions: Recombinant KvBeta, NADPH fluorescence decrease slope, 10 min; at 10 µM; hits give low values;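 further: fluorescence intensity change per second fitted from 20 to 320 s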

SMILES	NADPH fluorescence slope
O=C1C=C(O)CC(c2cccs2)C1 (stereo not given)	-5.7e-05
Cc1c(C(Nc2ccccn2)c2ccccc2)c(=O)n(-c2ccccc2)n1C (stereo not given)	-9.6e-05
O=C(c1nsnc1-c1ccccc1O)N1CCCCC1	-9.1e-06
Cc1cc(=O)oc(C)c1C(=O)N1CCN(C)CC1	-0.000105
CCCOc1ccc(C2NC(=O)NC2=O)cc1 (stereo not given)	-7.1e-05
O=c1c(-c2ccc3c(c2)OCCO3)c(C(F)(F)F)oc2cc(O)cc(O)c12	-4e-05
Cn1c(=NCC(O)COc2ccccc2)sc2ccccc21 (stereo not given)	-3.8e-05
COc1cc(-c2cc(C(F)(F)F)n3ncc(C(=O)O)c3n2)cc(OC)c1OC	-0.000193
CCOC(=O)CSc1nc(-c2ccncc2)ccc1C#N	-2e-05
COc1ccc(OCC(O)Cn2c(Nc3cccc(C)c3)nc3c2c(=O)n(C)c(=O)n3C)cc1 (stereo not given)	-3.3e-05
CCCCn1c2nc3ccccc3nc2c2c(=O)n(CC(C)C)cnc21	-9.3e-05
CCN(CC)S(=O)(=O)c1ccc2c(c1)c(C(=O)O)cn2C	-6e-05
CSc1nc(C)cc(OCCNS(=O)(=O)c2cc(C)ccc2C)n1	-8.3e-05
CCOc1nc(SC(C(C)=O)C(=O)Nc2ccccc2)nc(N(C)C)n1 (stereo not given)	-9.6e-06
O=C(Oc1ccccc1N1C(=O)CCC1=O)c1ccco1	-6.4e-05
Cc1cc(C)c(C#N)c(SCC(=O)NC2CC2)n1	-5.6e-05
COC(=O)c1ccccc1NC=C1C(=O)OC2(CCCCC2)OC1=O	-1.9e-05
Cc1cc(C)n(C(=O)CN2C(=O)CCC2=O)n1	1.9e-05
CN1C2C=C3C(C#N)=C(N)C(C#N)(C#N)[C@@H](c4ccsc4)[C@@H]3C1CC2 (stereo not given in full)	4.1e-06
Cc1ccc(/C=c2\sc3n(c2=O)CN(c2ccc(Br)cc2)CN=3)o1	-1.9e-05

SMILES	NADPH fluorescence slope
Clc1ccccc1-c1nn2c(-c3ccccn3)nnc2s1	-0.000155
CC(=O)NC1(C(F)(F)F)C(=O)Nc2c1c(=O)n(C)c(=O)n2C (stereo not given)	-4.1e-05
CC(Sc1nc(N2CCCCC2)c2c(c1C#N)CCCC2)C(=O)O (stereo not given)	1.2e-06
CCN(CC)CCCn1c(C)cc2c(c1=O)C(c1cccc(Cl)c1)C(C#N)=C(N)O2 (stereo not given)	-4.3e-05
CCCCOC(=O)CSc1nc(N)c(C#N)c(-c2ccc(OC)cc2)c1C#N	-6.6e-05
COc1ccc(N2CCN(C3CC(=O)NC3=O)CC2)cc1 (stereo not given)	-4.7e-05
O=C(c1ccco1)N1CCN(c2ncnc3c2[nH]c2ccccc23)CC1	-1.6e-05
COc1ccc(OC)c(C2NC(=O)c3sc(=S)n(-c4ccccc4)c3N2)c1 (stereo not given)	-6.5e-05
CCOc1ccc(-c2nn3c(-c4ccc(OC)cc4)nnc3s2)cc1	-7.7e-05
c1cncc(-c2nnc3sc(C4CCCCC4)nn23)c1	1.1e-05
Cc1c(C(=O)O)c(=S)sn1CCOc1ccccc1	1.3e-05
CCC1(C)Cc2c(sc3c2c(=O)n(C)c2nnc(SCc4ccc5c(c4)OCO5)n32)CO1 (stereo not given)	9.4e-07
CCCC(=O)N1CCN(c2nc(CC(C)C)c3c(c2C#N)CCC3)CC1	-1.9e-05
COC(=O)c1c(C)noc1-c1cc(C)on1	-4e-05
CN1c2ccccc2N(C)C1c1c(O)ccc2ccccc12	-4.1e-05
O=C1CCC(=O)N1CN(C(=O)c1ccco1)c1ccc(Cl)c(Cl)c1	-2.3e-05
CC(C)Oc1ccc(Cc2c(O)nc(NCCCN(C)C)[nH]c2=O)cc1	-1e-05
CCCCOc1ccc(CSC(CC(=O)O)C(=O)O)cc1 (stereo not given)	-0.000104
COCc1cc(=O)[nH]c(Nc2nc3ccc(C)cc3o2)n1	-4.8e-05
CCOC(=O)CCCCC(=O)NC(CO)C(=O)NC (stereo not given)	-2.1e-05
